Where “and” joins values, the source holds several entries; their conditions need not be identical. Identical values can stand only once. Results filed as inconclusive are left out. Calls of active or inactive are those of the source. The call rests on the fitted dose curve; in most records, active means well fitted curve in the direction sought with a large enough effect in the repeat runs; inconclusive means weak or mixed curves; inactive means no such curve, though single readings can be large; an effect the other way counts as inactive or inconclusive.
Tests used:
[1] = qHTS RealTime-Glo MT Cell Viability Assay in HEK293 cells - 40 hour (AID 1224874); settings: RealTime-Glo luminescence; max response: hits give low values; further: nearly all actives have a fitted effect of over 50% in size
Procedure, shortened: (§1)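 Real-time viability in HEK293: signal arises when living cells convert a prosubstrate for NanoLuc in the medium, so luminescence tracks viable cell number. Compound (23 nL, DMSO) added 5 h post-seeding; kinetic reads at 0–40 h, 37 C.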

[2] = A CellTox Green Cytotoxicity Assay to monitor cytotoxicity in HEK293 cells - 24 hour (AID 1224875); further: series mostly up to about 77 µM; nearly all actives have a fitted effect of over 45% in size
Procedure, shortened: (§2)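 Cells (HEK293, 600/well) and dye reagent are dispensed together. After 5 h at 37 C, 23 nL compound is pinned in. Plates stay at 37 C for 40 h with fluorescence read at 0h, 8h, 16h, 24h, 32h and 40h.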

[3] = A CellTox Green Cytotoxicity Assay to monitor cytotoxicity in HepG2 cells - 16 hour (AID 1224876); further: nearly all actives have a fitted effect of over 45% in size
Procedure, shortened: (§3)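 Cells and non-lytic dye reagent are dispensed together (600 HepG2 cells/well) and incubated 5 h before DMSO compound transfer. Kinetic fluorescence is then recorded in the same wells during 40 h at 37 C.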

[4] = qHTS RealTime-Glo MT Cell Viability Assay in HepG2 cells - 32 hour (AID 1224877); further: nearly all actives have a fitted effect of over 55% in size
Procedure, shortened: (§4)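 Viability was tracked continuously by NanoLuc luminescence from prosubstrate reduced by living HepG2 cells, at successive time points over 40 h of compound exposure. Cells with reagent were preincubated 5 h at 37 °C before compound addition.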

[5] = A CellTox Green Cytotoxicity Assay to monitor cytotoxicity in HepG2 cells - 24 hour (AID 1224878); further: nearly all actives have a fitted effect of over 45% in size
Procedure, shortened: as §3

[6] = A CellTox Green Cytotoxicity Assay to monitor cytotoxicity in HepG2 cells - 40 hour (AID 1224879); further: nearly all actives have a fitted effect of over 40% in size
Procedure, shortened: as §3

[7] = qHTS RealTime-Glo MT Cell Viability Assay in HEK293 cells - 0 hour (AID 1224880); further: top concentration of the series differs between compounds; nearly all actives have a fitted effect of over 45% in size
Procedure, shortened: as §1

[8] = A CellTox Green Cytotoxicity Assay to monitor cytotoxicity in HEK293 cells - 32 hour (AID 1224881); further: nearly all actives have a fitted effect of over 40% in size
Procedure, shortened: as §2

[9] = A CellTox Green Cytotoxicity Assay to monitor cytotoxicity in HepG2 cells - 32 hour (AID 1224883); further: nearly all actives have a fitted effect of over 50% in size
Procedure, shortened: as §3

[10] = A CellTox Green Cytotoxicity Assay to monitor cytotoxicity in HEK293 cells - 8 hour (AID 1224884); further: nearly all actives have a fitted effect of over 35% in size
Procedure, shortened: as §2

[11] = qHTS RealTime-Glo MT Cell Viability Assay in HepG2 cells - 16 hour (AID 1224885); further: nearly all actives have a fitted effect of over 50% in size
Procedure, shortened: as §4

[12] = qHTS RealTime-Glo MT Cell Viability Assay in HEK293 cells - 24 hour (AID 1224886); further: top concentration of the series differs between compounds; nearly all actives have a fitted effect of over 50% in size
Procedure, shortened: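 Viability tracked continuously by luminescence as live cells reduce a prosubstrate for NanoLuc; HEK293 cells preincubated 5 h, compound-treated at 37 C, and read at 0, 8, 16, 24, 32 and 40 h.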

[13] = qHTS RealTime-Glo MT Cell Viability Assay in HEK293 cells - 8 hour (AID 1224887)
Procedure, shortened: as §1

[14] = A CellTox Green Cytotoxicity Assay to monitor cytotoxicity in HEK293 cells - 16 hour (AID 1224888); further: nearly all actives have a fitted effect of over 35% in size
Procedure, shortened: as §2

[15] = qHTS RealTime-Glo MT Cell Viability Assay in HepG2 cells - 0 hour (AID 1224889); further: nearly all actives have a fitted effect of over 50% in size
Procedure, shortened: as §4

[16] = A CellTox Green Cytotoxicity Assay to monitor cytotoxicity in HepG2 cells - 8 hour (AID 1224890); further: nearly all actives have a fitted effect of over 45% in size
Procedure, shortened: as §3

[17] = qHTS assay to identify small molecule antagonists of the estrogen receptor alpha (ER-alpha) signaling pathway using the BG1 cell line in the presence of 0.1 nM 17-beta-estradiol - cell viability counter screen (AID 1259241); further: nearly all actives have a fitted effect of over 40% in size
Procedure, shortened: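 In this screen, hormone-deprived VM7Luc4E2 cells were seeded at 4,000 per well, dosed with compound and 0.1 nM estradiol final, and incubated 22 hr at 37C and 5% CO2; fluorogenic live-cell protease signal reported viability.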

[18] = qHTS assay to identify small molecule antagonists of the androgen receptor (AR) signaling pathway using the MDA cell line in the presence of 0.5 nM R1881 - cell viability counter screen (AID 1259242); further: nearly all actives have a fitted effect of over 45% in size
Procedure, shortened: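 Steps: plate MDA-kb2 cells, rest 5 hr at 37C without CO2; pin in compounds in DMSO; add R1881 to 0.5 nM final; incubate 16 hr; add CellTiter-Fluor, 30 min; read fluorescence.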

[19] = A CellTox Green Cytotoxicity Assay to monitor cytotoxicity in HepG2 cells - 0 hour (AID 1224882); further: nearly all actives have a fitted effect of over 35% in size
Procedure, shortened: as §3

[20] = target: Androgen receptor (Homo sapiens) (UniProt P10275); assay: qHTS assay to identify small molecule antagonists of the androgen receptor (AR) signaling pathway using the MDA cell line in the presence of 0.5 nM R1881 (AID 1259243); further: nearly all actives have a fitted effect of over 50% in size
Procedure, shortened: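 Stably transfected MDA-kb2 cells express luciferase from an MMTV promoter bearing both AR and GR response elements. Compounds plus 0.5 nM R1881 (final) were incubated 16 hr at 37C without CO2, then luminescence measured.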
On the % scale 0 is the no-effect control and ±100 the full control effect.

Chain of Androgen receptor (Homo sapiens) (P10275 whole entry, looked up): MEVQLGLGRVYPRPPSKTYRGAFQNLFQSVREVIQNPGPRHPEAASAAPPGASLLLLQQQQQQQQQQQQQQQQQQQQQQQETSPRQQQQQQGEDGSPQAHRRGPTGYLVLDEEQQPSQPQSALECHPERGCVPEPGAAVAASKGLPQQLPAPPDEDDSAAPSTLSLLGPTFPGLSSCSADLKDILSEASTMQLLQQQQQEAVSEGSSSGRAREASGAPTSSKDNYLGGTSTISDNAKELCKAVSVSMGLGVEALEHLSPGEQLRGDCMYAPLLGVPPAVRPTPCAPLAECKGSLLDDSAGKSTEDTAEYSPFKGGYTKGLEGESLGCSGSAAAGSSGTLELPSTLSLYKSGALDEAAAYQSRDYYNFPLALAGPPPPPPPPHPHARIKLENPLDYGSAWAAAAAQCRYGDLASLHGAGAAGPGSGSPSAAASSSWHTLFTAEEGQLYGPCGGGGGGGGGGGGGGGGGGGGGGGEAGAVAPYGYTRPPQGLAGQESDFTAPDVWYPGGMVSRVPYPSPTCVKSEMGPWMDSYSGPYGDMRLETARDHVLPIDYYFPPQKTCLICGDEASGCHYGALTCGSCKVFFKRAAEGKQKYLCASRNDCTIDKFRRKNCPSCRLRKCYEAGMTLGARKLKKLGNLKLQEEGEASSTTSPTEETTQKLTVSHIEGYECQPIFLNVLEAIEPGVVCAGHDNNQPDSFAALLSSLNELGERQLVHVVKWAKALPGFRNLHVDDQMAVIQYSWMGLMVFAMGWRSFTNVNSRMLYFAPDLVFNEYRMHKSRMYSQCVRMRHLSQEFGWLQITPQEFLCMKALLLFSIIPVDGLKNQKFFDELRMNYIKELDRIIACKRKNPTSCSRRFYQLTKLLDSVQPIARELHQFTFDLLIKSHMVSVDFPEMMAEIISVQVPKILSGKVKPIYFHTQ

CCOC(=O)c1ccccc1C(=O)OCC
inactive: max response [1] 0.767% and 3.18% | Potency [2] | Potency [3] | outcome [4] | Potency [5] | Potency [6] | outcome [7] | Potency [8] | Potency [9] | Potency [10] | outcome [11] | Potency [12] | outcome [13] | Potency [14] | outcome [15] | Potency [16] | Potency [17] | outcome [18]

ClCc1cccnc1
inactive: max response [1] 2.33% and -1.14% | Potency [2] | outcome [4] | Potency [5] | Potency [6] | outcome [7] | Potency [8] | Potency [19] | Potency [9] | Potency [10] | outcome [11] | Potency [12] | outcome [13] | Potency [14] | outcome [15] | Potency [16] | Potency [17]

C#CCN(C)[C@H](C)Cc1ccccc1
inactive: max response [1] 3.52% and 3.78% | Potency [2] | Potency [3] | outcome [4] | Potency [5] | Potency [6] | outcome [7] | Potency [8] | Potency [9] | Potency [10] | outcome [11] | Potency [12] | outcome [13] | Potency [14] | outcome [15] | Potency [16] | Potency [17] | outcome [18]

Cc1ccc(N)cc1Cl
inactive: max response [1] -5.66% and 1.08% | Potency [2] | Potency [3] | outcome [4] | Potency [5] | Potency [6] | outcome [7] | Potency [8] | Potency [9] | Potency [10] | outcome [11] | Potency [12] | outcome [13] | Potency [14] | outcome [15] | Potency [16] | Potency [17] | outcome [18]

CC(C)(Cl)Cl
inactive: max response [1] 0.337% and 2.87% | Potency [2] | outcome [4] | Potency [5] | Potency [6] | outcome [7] | Potency [8] | Potency [19] | Potency [9] | Potency [10] | outcome [11] | Potency [12] | outcome [13] | Potency [14] | outcome [15] | Potency [16] | Potency [17] | outcome [18]

Cc1[nH]c(=O)n(C(C)(C)C)c(=O)c1Cl
inactive: max response [1] -2.63% and 1.93% | Potency [2] | Potency [3] | outcome [4] | Potency [5] | Potency [6] | outcome [7] | Potency [8] | Potency [9] | Potency [10] | outcome [11] | Potency [12] | outcome [13] | Potency [14] | outcome [15] | Potency [16] | Potency [17] | Potency [20]

CN=C=S
inactive: max response [1] 6.14% and -4.64% | Potency [2] | outcome [4] | Potency [5] | Potency [6] | outcome [7] | Potency [8] | Potency [19] | Potency [9] | Potency [10] | outcome [11] | Potency [12] | outcome [13] | Potency [14] | outcome [15] | Potency [16] | Potency [17]
